Screening results: PubChem BioAssay, National Center for Advancing Translational Sciences (NCATS)
In the library only some 3.1% were active in any assay of this set; here they are far more common.
p53ts 32C tox – cytotoxicity in p53ts cells at permissive temperature | H1299-p53A138V at 32C, ATP luminescence viability, 24 h | AID 924 | actives 0.93% (n = 130,000) | Potency, µM (titrated, usually from 46.1 µM), for inactives: at the top dose activity change, negative = cytotoxicity, actives largely listed as cytotoxic;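 note: 0% = DMSO and -100% = full killing by reference compound; nearly all actives have a fitted effect of over 55% in size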
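ATP-content luminescence (ATPlite) read-out after 24 h compound exposure at 32C in H1299-p53A138V cells (600/well). Tested up to 46 uM. Normalized to DMSO (0%) and 100 uM tamoxifen (100% killing); Hill-fit AC50.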
IkB sig inh – suppresses IkB signaling in ABC-DLBCL reporter cells | ABC-DLBCL IkBa-CBG/CBR dual luciferase ratio, 4 h; response scale: scaled: untreated 0%, proteasome inhibitor 100% | Potency, µM (doses to about 57.1 µM), for inactives: at the highest dose IkBa stabilization activation | actives 0.04% (n = 110,000) | AID 445; active = well fitted curve in the direction sought with a large enough effect in the signal ratio, not every such curve was filed as active; inconclusive = small, poorly fitted or top-dose-only effect, or a change in a side signal; the % refers to the signal ratio;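 note: the direction sought is a rising ratio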
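Luminescence ratio of IκBα-fused green versus native red beetle luciferase in OCI-Ly3 cells, 4 h post-doxycycline with compound; red signal alone, scaled from basal (0%) to zero light (-100%), flagged nonspecific or cytotoxic effects.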
TSHR agonist – agonists of human thyroid stimulating hormone receptor. P16473. HEK293-CNG-TSHR cells (CNG channel as cAMP sensor), membrane potential dye, cAMP. Potency, µM (top dose mostly 57.1 µM), inactives show at the highest dose activation, hits mostly activators. actives 0.48% (n = 73,000); active = well fitted activation curve with a large enough effect in the main read-out, with a control signal flat, not every such curve was filed as active; inconclusive = small, poorly fitted or top-dose-only effect, or a change in a side signal; inactive = no such curve, though single readings can be large or run the other way; % of control where 0% means no effect;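 note: the control signal comes from parental cells without the receptor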
Target sequence (P16473 whole entry, looked up): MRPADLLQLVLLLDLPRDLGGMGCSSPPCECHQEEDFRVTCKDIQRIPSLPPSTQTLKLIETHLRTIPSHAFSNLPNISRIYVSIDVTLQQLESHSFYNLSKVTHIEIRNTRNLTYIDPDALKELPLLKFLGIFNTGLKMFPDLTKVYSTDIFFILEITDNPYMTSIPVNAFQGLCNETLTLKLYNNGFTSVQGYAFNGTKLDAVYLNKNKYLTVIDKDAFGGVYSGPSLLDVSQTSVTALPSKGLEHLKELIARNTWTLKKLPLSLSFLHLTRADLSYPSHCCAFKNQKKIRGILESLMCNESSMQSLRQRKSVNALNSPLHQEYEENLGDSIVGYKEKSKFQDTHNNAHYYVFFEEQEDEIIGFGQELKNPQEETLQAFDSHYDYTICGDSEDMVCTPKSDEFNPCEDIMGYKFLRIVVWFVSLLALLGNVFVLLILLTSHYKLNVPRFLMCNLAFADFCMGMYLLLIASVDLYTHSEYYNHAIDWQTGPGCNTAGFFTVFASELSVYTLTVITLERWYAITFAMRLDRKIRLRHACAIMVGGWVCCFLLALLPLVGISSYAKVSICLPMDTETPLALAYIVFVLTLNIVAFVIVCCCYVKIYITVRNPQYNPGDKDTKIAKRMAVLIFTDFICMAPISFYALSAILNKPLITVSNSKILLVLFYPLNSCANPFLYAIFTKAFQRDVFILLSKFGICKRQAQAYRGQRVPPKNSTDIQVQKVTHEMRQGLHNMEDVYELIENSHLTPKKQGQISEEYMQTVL
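HEK 293 cells stably expressing TSHR and a cAMP-gated CNG channel; parental CNG-only cells as counterscreen. Cells preloaded 60 min with membrane potential dye plus 100 uM RO 20-1724, then compound 30 min; fluorescence read at 590 nm.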
Peg3 imprint – induces erasure of genomic imprints in mouse ES cells; mouse ES Peg3-LacZ reporter, beta-gal luminescence, 40 h; AID 1948; Potency, µM (titrated, usually from 60.7 µM), without a hit: at the highest dose activity change, positive = activation, actives largely listed as activators; actives 0.02% (n = 110,000)
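Readout: BetaGlo luminescence (5 min, room temp) for LacZ from the normally silent maternal Peg3 allele in female Peg3LacZ-Neo ES cells. Cells 300/well, 40 h, 37C, 5% CO2. Data normalized per plate to negative controls.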
HEK293 cAMP cs – raises cAMP in parental HEK293 cells, TSHR agonist counter-screen. parental HEK293 CNG cAMP sensor, membrane potential fluorescence. Potency, µM (highest dose often 57.1 µM), inactives show at the top dose activation, actives largely listed as activators. actives 2.5% (n = 73,000); note: % of control where 0% means no effect; nearly all actives have a fitted effect of over 55% in size
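Parental HEK 293 cells stably expressing a modified CNG channel (no TSHR) report cAMP rise as membrane depolarization. Membrane potential dye with 100 uM RO 20-1724 was loaded for 60 min at room temperature, then compound added for 30 min; fluorescence read at 590 nm.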
p53ts 39C kill – kills p53ts cells at the nonpermissive temperature. H1299-p53A138V viability at 39C, ATP luminescence, 24 h. Potency, µM (highest dose often 46.1 µM), inactives show top-dose activity change, negative = cell killing, usual class: cytotoxic. actives 1.5% (n = 130,000). AID 902; note: % is set by controls: 0 for no effect and ±100 for the full control effect; nearly all actives have a fitted effect of over 55% in size
Active calls of the source: *; ? = inconclusive; / = no result shown; [ ] = remark or other dose. Unless noted, calls come from the whole dose curve; as a rule, active = well fitted curve in the direction sought with a large enough effect; inconclusive = small, poorly fitted or top-dose-only effect, or another doubt; inactive = no such curve, though single readings can be large; an effect the other way counts as inactive or inconclusive. Potency is the fitted concentration of half-maximal effect.

SMILES	p53ts 32C tox	IkB sig inh	TSHR agonist	Peg3 imprint	HEK293 cAMP cs	p53ts 39C kill
CCN(CC)S(=O)(=O)c1ccc(NC(=O)CN(c2ccccc2)S(=O)(=O)N(C)C)cc1	3.6%	1.4%	/	3.8%[10.9 µM]	/	5.5%
Cc1cc(C)cc(OCCCn2c(CCNC(=O)C3CCCCC3)nc3ccccc32)c1	-7.8%	?	/	-14.8%[10.9 µM]	/	?
CC1CCCN(CCCNC(=O)c2ccc3c(c2)N(Cc2cccc(Cl)c2)C(=O)c2ccccc2S3(=O)=O)C1 (stereo not drawn)	3.3%	-0.3%	/	-17.0%[10.9 µM]	/	12.6µM*
Cc1ccc(-n2c(=O)c3ccc(C(=O)NCc4ccco4)cc3n(Cc3ccc(Cl)cc3)c2=O)cc1	-27.5%	-0.8%	/	-11.4%[10.9 µM]	/	12.6µM*
N#Cc1cccc(-c2nc(NCc3cccs3)c3ccccc3n2)c1	-17.2%	1.4%[11.4 µM]	22.7%	6.31µM*	14.1%	-24.5%
O=C(CSc1nnc2[nH]c(=O)cc(-c3ccccc3)n12)Nc1cc(C(F)(F)F)ccc1Cl	0.631µM*	?	/	16.4%[10.9 µM]	/	1.26µM*
CCN1CCC(N(Cc2ccc(F)cc2)C(=O)Nc2cccc(C(F)(F)F)c2)CC1	-17.1%	/	/	/	/	/
CCCCN(C)CC(O)Cn1cc(/C=C/C(=O)c2ccc(OCC)cc2)c2ccccc21 (stereo not drawn)	15.8µM*	?	/	-2.2%[10.9 µM]	/	5.01µM*
Cc1cc(C)c(-c2csc(-c3cc4ccccc4oc3=O)n2)cc1C	4.4%	0.4%	/	-1.7%[10.9 µM]	/	16.8%
Cc1cccc(C)c1OCCn1c(CCNC(=O)C2CCCCC2)nc2ccccc21	16.8%	?	/	-6.2%[10.9 µM]	/	?
Cc1nc(NC(=O)c2cc3c(s2)CCCCC3)sc1C(=O)N(C)C	-14.0%	?	-18.8%	1.1%	3.3%	-23.0%
COc1ccc(C(=O)c2c[nH]c3ccccc23)cc1	7.94µM*	0.0%	0.5%[11.4 µM]	-26.0%	-1.4%[11.4 µM]	10µM*
Cn1c(C(=O)OCC(=O)NCc2cccs2)cc2sccc21	-4.4%	0.5%	5.0%	-11.0%	21.2%	-3.0%
COc1ccc(NC(=O)Cn2c(=O)n(-c3ccccc3)c(=O)c3ccc(C(=O)NCc4ccc5c(c4)OCO5)cc32)cc1	?	6.3%	/	-4.0%[10.9 µM]	/	27.4%
Cc1ccc(N(CC(=O)N2CCN(c3ccc(Cl)cc3)CC2)S(=O)(=O)c2c(C)noc2C)cc1	3.9%	-0.4%	/	29.9%[10.9 µM]	/	-4.5%
CSc1cccc(NC(=O)c2ccc3c(c2)CCCN3S(C)(=O)=O)c1	12.6µM*	?	/	-4.3%[10.9 µM]	/	?
Cc1ccc(-c2nc(-c3ccccc3)no2)c(Cl)c1	5.01µM*	?	?	-81.5%	?	7.94µM*
O=C(/C=C/c1ccccc1)N1CCN(Cc2cc(=O)n3nc(-c4ccccc4)sc3n2)CC1	6.4%	1.3%	/	1.6%[10.9 µM]	/	5.5%
Nc1ncnc2nc[nH]c12.Nc1ncnc2nc[nH]c12.[Cl][Pt]([Cl])([Cl])[Cl]	/	1.2%[11.4 µM]	-3.5%[11.4 µM]	/	-0.4%[11.4 µM]	/
COc1ccccc1-c1nnc2sc(COc3ccc(Cl)cc3)nn12	9.4%	?	?	-28.9%	?	10.9%
O=c1ccn([C@@H]2O[C@@H](COP(=O)(O)OP(=O)(O)O)[C@H](O)[C@@H]2O)c(=O)[nH]1	1.2%	-2.3%	?	/	?	18.0%
CC(C)c1ccc(NC(=O)C2CCCN(S(=O)(=O)c3ccc4[nH]c(=O)ccc4c3)C2)cc1 (stereo not drawn)	?	-2.2%	/	-9.9%[10.9 µM]	/	10µM*
CCOc1ccccc1NC(=O)CSc1nc2cc(OC)c(OC)cc2c2nc(CCn3c(C)nc4ccccc43)nn12	?	-3.7%	/	-10.3%[10.9 µM]	/	5.01µM*
CCC(c1nnnn1Cc1ccc(F)cc1)N1CCN(C2CCCCC2)CC1 (stereo not drawn)	-5.4%	0.0%	?	0.2%	0.631µM*	2.3%
COc1cc2oc(-c3ccccc3)cc(=O)c2cc1O	?	?	-0.3%	-10.9%	8.4%	7.94µM*
SMILES	p53ts 32C tox	IkB sig inh	TSHR agonist	Peg3 imprint	HEK293 cAMP cs	p53ts 39C kill
O=c1/c(=C/c2ccccn2)sc2nc3ccccc3n12	10µM*	?	-0.3%[11.4 µM]	7.2%	5.5%[11.4 µM]	?
COC(=O)C1=C(N)OC2=C(C(=O)CC(C)(C)C2)C1c1cccs1 (stereo not drawn)	7.7%	5.6%	?	-7.0%	3.16µM*	8.1%
CNC(=O)C1CCC(Cn2c(=O)c3sccc3n(CC(=O)Nc3ccccc3)c2=O)CC1 (stereo not drawn)	0.4%	-0.9%	/	6.5%[10.9 µM]	/	-5.1%
CCOC(=O)c1c(C)oc2ccc(NS(=O)(=O)c3ccc4c5c(cccc35)C(=O)N4)cc12	26.8%	?	25.1µM*	-18.2%	10.0%	33.1%
COc1ccc(-c2cn3c(n2)sc2cc(C(=O)NCc4ccccc4)ccc23)cc1	-7.2%	?	/	-9.1%[10.9 µM]	/	?
c1cncc(-c2nc(N3CCCCCC3)c3ccccc3n2)c1	-2.9%	?	?	-12.4%	25.1µM*	9.9%
Cc1cccc(N2CCN(CCCNC(=O)c3sc4ncccc4c3-n3cccc3)CC2C)c1 (stereo not drawn)	-7.6%	0.2%	/	-10.8%[10.9 µM]	/	-8.1%
O=C(Nc1ccc(N2CCCC2=O)cc1)c1cccc(F)c1	?	3.1%	4.3%	-85.6%	0.2%	?
CCc1ccc(-c2cc(C)no2)cc1S(=O)(=O)Nc1ccc(Cl)cc1	28.9%	?	/	12.6%[10.9 µM]	/	3.5%
COc1ccccc1-c1cc(=O)c2cc(O)ccc2o1	3.2%	-2.6%[11.4 µM]	?	-12.1%	39.8µM*	-11.3%
CCCCNC(=O)c1ccc2c(c1)ncn2-c1cc(OC)ccc1OC	-0.3%	-2.2%	/	-9.7%[10.9 µM]	/	-7.7%
Cc1oc2ccc(O)c(CN3CCN(Cc4ccccc4)CC3)c2c1C(=O)Nc1cccc(Cl)c1C	5.2%	?	/	9.9%[10.9 µM]	/	-9.2%
COc1ccc(NC(=O)CCS(=O)(=O)c2nc(-c3cccs3)cc(C(F)(F)F)n2)cc1OC	?	?	/	-10.3%[10.9 µM]	/	3.98µM*
COc1ccc2nc(-c3ccc(N)cc3)[nH]c2c1	15.8µM*	/	/	/	/	?
Cc1ccc(OCC(=O)N2CCCCC2)c(Br)c1	-4.3%	1.1%	?	-27.8%	?	8.5%
c1ccc2c(c1)c1ccccc1n2Cn1c2ccccc2c2ccccc21	-6.5%[9.22 µM]	1.0%[11.4 µM]	3.6%[11.4 µM]	?	-1.9%[11.4 µM]	-1.6%[9.22 µM]
c1ccc(N2CCN(c3nc4cc5c(cc4s3)OCCO5)CC2)cc1	-22.8%	-1.9%	15.8%	0.2%	-2.1%	-17.3%
Cc1ccc(Cl)cc1N1CCN(C(=O)c2cc3c(-c4ccccc4F)nn(C)c3s2)CC1	11.4%	-0.1%	/	10.7%[10.9 µM]	/	8.8%
Cc1ccccc1C(=O)Nc1ccc2c(c1)OCO2	10µM*	5.1%	-0.9%	/	3.6%	12.6µM*
COc1ccc(C(=O)Nc2nnc(C(C)C)s2)cc1OC	-5.7%	34.4%	/	4.3%[10.9 µM]	/	5.0%
